Assay results reported in PubChem BioAssay AID1159580 (chemical genetic matrix, 2015).
About 2,000 (36%) of roughly 5,500 compounds were called active. Inconclusive results (about 18%) are left out. Rule as the data show it: active = normalized growth mostly below about 0.91 (no sharp cut-off); inconclusive = no clear call, values can overlap the other calls; inactive = mostly above about 0.92. This is one part of the list.

Test: chemical genetic growth profiling, strain panel (AID 1159580);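 also: tested at 20 µM; growth read once vehicle control cultures reached saturation at 30 °C; 1 = growth at the plate median or of vehicle wells; lower values mean less growth of the strain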
Conditions: growth OD

Measured: normalized growth

COc1cc(N)c(Cl)cc1C(=O)NC1CCN(Cc2ccccc2)CC1
inactive: S. cerevisiae deletion strains, locus YJR043C, strain POL32, stronger effect = lower value 0.985 | S. cerevisiae deletion strains, locus YJR075W, strain HOC1, stronger effect = lower value 0.978 | S. cerevisiae deletion strains, locus YKL009W, strain mrt4, stronger effect = lower value 0.993 | S. cerevisiae deletion strains, locus YKL068W, stronger effect = lower value 0.974 | S. cerevisiae deletion strains, locus YKL085W, strain MDH1 (second series), stronger effect = lower value 0.995 | S. cerevisiae deletion strains, locus YKL085W, strain MDH1, stronger effect = lower value 0.995 | S. cerevisiae deletion strains, locus YKL160W, strain elf1, stronger effect = lower value 0.991 | S. cerevisiae deletion strains, locus YKL190W, strain CNB1, stronger effect = lower value 0.992 | S. cerevisiae deletion strains, locus YKR001C, strain vps1, stronger effect = lower value 1 | S. cerevisiae deletion strains, locus YKR026C, strain gcn3, stronger effect = lower value 0.988 | S. cerevisiae deletion strains, locus YKR091W, strain srl3, stronger effect = lower value 0.993 | S. cerevisiae deletion strains, locus YLL001W, strain dnm1, stronger effect = lower value 0.99 | S. cerevisiae deletion strains, locus YLL026W, stronger effect = lower value 0.997 | S. cerevisiae deletion strains, locus YLL041C, strain sdh2, stronger effect = lower value 0.996 | S. cerevisiae deletion strains, locus YLR027C, strain aat2, stronger effect = lower value 1 | S. cerevisiae deletion strains, locus YLR039C, strain RIC1, stronger effect = lower value 0.997 | S. cerevisiae deletion strains, locus YLR058C, strain SHM2, stronger effect = lower value 0.988 | S. cerevisiae deletion strains, locus YLR102C, strain apc9, stronger effect = lower value 0.994 | S. cerevisiae deletion strains, locus YLR221C, strain rsa3, stronger effect = lower value 0.996 | S. cerevisiae deletion strains, locus YLR258W, strain gsy2, stronger effect = lower value 0.994 | S. cerevisiae deletion strains, locus YLR262C, strain YPT6 (second series), stronger effect = lower value 1.01 | S. cerevisiae deletion strains, locus YLR262C, strain YPT6, stronger effect = lower value 0.969 | S. cerevisiae deletion strains, locus YLR268W, strain sec22, stronger effect = lower value 0.935 | S. cerevisiae deletion strains, locus YLR320W, strain mms22, stronger effect = lower value 1.01 | S. cerevisiae deletion strains, locus YLR330W, strain CHS5, stronger effect = lower value 0.993 | S. cerevisiae deletion strains, locus YLR342W, strain FKS1 (second series), stronger effect = lower value 1.05 | S. cerevisiae deletion strains, locus YLR342W, strain FKS1, stronger effect = lower value 0.999 | S. cerevisiae deletion strains, locus YLR357W, strain rsc2, stronger effect = lower value 1.02 | S. cerevisiae deletion strains, locus YLR370C, strain arc18, stronger effect = lower value 0.998 | S. cerevisiae deletion strains, locus YLR371W, strain rom2, stronger effect = lower value 0.989 | S. cerevisiae deletion strains, locus YLR384C, strain iki3, stronger effect = lower value 0.993 | S. cerevisiae deletion strains, locus YLR418C, strain cdc73, stronger effect = lower value 0.968 | S. cerevisiae deletion strains, locus YML016C, strain PPZ1, stronger effect = lower value 1 | S. cerevisiae deletion strains, locus YML032C, strain rad52, stronger effect = lower value 0.969 | S. cerevisiae deletion strains, locus YML120C, strain ndi1, stronger effect = lower value 0.993 | S. cerevisiae deletion strains, locus YML124C, strain tub3, stronger effect = lower value 0.996 | S. cerevisiae deletion strains, locus YMR058W, strain fet3, stronger effect = lower value 1 | S. cerevisiae deletion strains, locus YMR078C, strain ctf18, stronger effect = lower value 0.986 | S. cerevisiae deletion strains, locus YMR125W, strain sto1, stronger effect = lower value 0.988 | S. cerevisiae deletion strains, locus YMR129W, stronger effect = lower value 1 | S. cerevisiae deletion strains, locus YMR205C, strain PFK2, stronger effect = lower value 0.997 | S. cerevisiae deletion strains, locus YMR223W, strain ubp8, stronger effect = lower value 1.04 | S. cerevisiae deletion strains, locus YMR231W, strain pep5, stronger effect = lower value 0.985 | S. cerevisiae deletion strains, locus YMR263W, strain SAP30, stronger effect = lower value 0.978 | S. cerevisiae deletion strains, locus YMR307W, strain GAS1, stronger effect = lower value 1.09 | S. cerevisiae deletion strains, locus YNL067W, strain RPL9B, stronger effect = lower value 0.969 | S. cerevisiae deletion strains, locus YNL071W, strain lat1, stronger effect = lower value 0.997 | S. cerevisiae deletion strains, locus YNL128W, strain TEP1, stronger effect = lower value 0.984 | S. cerevisiae deletion strains, locus YNL153C, strain GIM3, stronger effect = lower value 0.985 | S. cerevisiae deletion strains, locus YNL209W, strain ssb2, stronger effect = lower value 1.01 | S. cerevisiae deletion strains, locus YNL233W, strain BNI4, stronger effect = lower value 0.99 | S. cerevisiae deletion strains, locus YNL248C, strain rpa49, stronger effect = lower value 0.991 | S. cerevisiae deletion strains, locus YNL250W, strain rad50, stronger effect = lower value 1 | S. cerevisiae deletion strains, locus YNL271C, strain bni1, stronger effect = lower value 0.995 | S. cerevisiae deletion strains, locus YNL298W, strain CLA4, stronger effect = lower value 0.974 | S. cerevisiae deletion strains, locus YNL307C, strain MCK1, stronger effect = lower value 0.977 | S. cerevisiae deletion strains, locus YNL322C, strain KRE1 (second series), stronger effect = lower value 0.994 | S. cerevisiae deletion strains, locus YNL322C, strain KRE1, stronger effect = lower value 0.991 | S. cerevisiae deletion strains, locus YNR049C, strain mso1, stronger effect = lower value 0.997 | S. cerevisiae deletion strains, locus YNR052C, strain pop2, stronger effect = lower value 0.993 | S. cerevisiae deletion strains, locus YOL006C, strain TOP1, stronger effect = lower value 0.933 | S. cerevisiae deletion strains, locus YOL012C, strain htz1 1.69 | S. cerevisiae deletion strains, locus YOL147C, strain pex11, stronger effect = lower value 0.996 | S. cerevisiae deletion strains, locus YOR001W, strain rrp6, stronger effect = lower value 0.996 | S. cerevisiae deletion strains, locus YOR061W, strain CKA2, stronger effect = lower value 0.994 | S. cerevisiae deletion strains, locus YOR069W, strain VPS5, stronger effect = lower value 0.989 | S. cerevisiae deletion strains, locus YOR070C, strain gyp1, stronger effect = lower value 0.997 | S. cerevisiae deletion strains, locus YOR080W, strain dia2, stronger effect = lower value 1.01 | S. cerevisiae deletion strains, locus YOR083W, strain WHI5, stronger effect = lower value 1 | S. cerevisiae deletion strains, locus YOR106W, strain vam3, stronger effect = lower value 1 | S. cerevisiae deletion strains, locus YOR136W, strain idh2, stronger effect = lower value 0.996 | S. cerevisiae deletion strains, locus YOR144C, strain elg1, stronger effect = lower value 0.982 | S. cerevisiae deletion strains, locus YOR184W, strain ser1, stronger effect = lower value 0.965 | S. cerevisiae deletion strains, locus YOR265W, strain rbl2, stronger effect = lower value 0.998 | S. cerevisiae deletion strains, locus YOR270C, strain vph1, stronger effect = lower value 1.02 | S. cerevisiae deletion strains, locus YOR290C, strain snf2, stronger effect = lower value 0.984 | S. cerevisiae deletion strains, locus YOR316C, strain cot1, stronger effect = lower value 0.963 | S. cerevisiae deletion strains, locus YPL051W, strain arl3, stronger effect = lower value 0.993 | S. cerevisiae deletion strains, locus YPL055C, strain LGE1, stronger effect = lower value 0.976 | S. cerevisiae deletion strains, locus YPL078C, strain atp4, stronger effect = lower value 0.995 | S. cerevisiae deletion strains, locus YPL106C, strain sse1, stronger effect = lower value 0.99 | S. cerevisiae deletion strains, locus YPL240C, strain hsp82, stronger effect = lower value 0.999 | S. cerevisiae deletion strains, locus YPL241C, strain CIN2, stronger effect = lower value 0.998 | S. cerevisiae deletion strains, locus YPR119W, strain clb2, stronger effect = lower value 0.985 | S. cerevisiae deletion strains, locus YPR141C, strain kar3, stronger effect = lower value 0.986 | S. cerevisiae deletion strains, locus YPR163C, strain tif3, stronger effect = lower value 0.986 | S. cerevisiae deletion strains, locus YPR167C, strain met16, stronger effect = lower value 0.983 | S. cerevisiae deletion strains, strain wtn01, stronger effect = lower value 0.949 | S. cerevisiae strains, strain wild type, stronger effect = lower value 1
